Experimental data published in PubChem BioAssay (NCI).
The panel holds about 79,000 compounds, 15% with a hit somewhere; the sample as a whole holds those more often. Calls of active or inactive are those of the source. No stated cut-off is given here; in the data, active means growth inhibition above about 70%; inactive means the rest.

How the values were obtained:
[1] = NCI Yeast Anticancer Drug Screen. Data for the rad50 strain (AID 155);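 further: 0% = growth of vehicle-only cultures of the same strain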; details: S. cerevisiae rad50 strain growth inhibition; at 50.0 µM; active compounds read high
Method in brief: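 Inhibition values express reduced yeast growth in compound-treated cultures relative to vehicle-treated controls.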

[2] = NCI Yeast Anticancer Drug Screen. Data for the mec2-1 strain (AID 157); details: S. cerevisiae mec2-1 strain, at 50.0 µM, active compounds read high
Method in brief: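 Test agents were screened against the mec2-1 yeast strain, with defined DNA repair or cell cycle alteration. Growth was scored as inhibition against vehicle-only controls.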

[3] = NCI Yeast Anticancer Drug Screen. Data for the sgs1 mgt1 strain (AID 161);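 further: 0% = growth of cultures given vehicle only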; details: S. cerevisiae sgs1 mgt1 strain, at 50.0 µM, active compounds read high
Method in brief: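 Inhibition of yeast growth, normalised to vehicle-treated controls, is reported for a strain bearing genetic alterations in DNA damage repair.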

[4] = NCI Yeast Anticancer Drug Screen. Data for the cln2 rad14 strain (AID 165);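 further: 0% = growth equal to vehicle treated cultures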; details: S. cerevisiae cln2 rad14 strain, at 50.0 µM, active compounds read high
Method in brief: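 Growth of compound-exposed yeast (cln2 rad14 genotype) measured and expressed as inhibition relative to vehicle.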

[5] = NCI Yeast Anticancer Drug Screen. Data for the bub3 strain (AID 167); details: S. cerevisiae bub3 mutant strain, at 50.0 µM, active compounds read high
Method in brief: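 Steps: expose the mutant yeast strain to compound; grow alongside vehicle-treated cultures; measure growth; express inhibition against the vehicle cultures.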

[6] = NCI Yeast Anticancer Drug Screen. Data for the mlh1 rad18 strain (AID 175); details: S. cerevisiae mlh1 rad18 strain growth inhibition; at 50.0 µM; active compounds read high
Method in brief: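 In this whole-cell yeast screen, a strain with altered DNA damage repair is challenged with compound, and its growth is measured against matched vehicle-treated controls.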

Measured: growth inhibition

CN(c1ccc(C(=O)c2ccc(N(C)S(C)(=O)=O)cc2)cc1)S(C)(=O)=O
inactive: [1] -22.6% | [2] -27.9% | [3] -8.05% | [4] -2.35% | [5] 4.5% | [6] -6.6%

C/C=C/C=C\C(=O)C1c2cccc(O)c2C(=O)c2c(O)cc(C)cc21 (stereo unspecified)
inactive: [1] 40.4% | [2] 20.9% | [3] 12.3% | [4] 29.6% | [5] 37.5% | [6] 34.1%

Cc1ccc2occ(-c3nnc(NC(=O)c4ccccc4)s3)c(=O)c2c1
inactive: [1] -36.2% | [2] -9.75% | [3] -11.7% | [4] -26.6% | [5] -7.35% | [6] -23.2%

O=c1c(F)cn2c(=O)n1CCCCCCCn1c(=O)c(F)cn(c1=O)CCCCCCC2
inactive: [1] 1.3% | [2] -24.4% | [3] 1.65% | [4] 0.7% | [5] -13.4% | [6] 1.55%

COC(=O)c1ccc(C(=O)OC)c(O)c1O
inactive: [1] 11.3% | [2] 27.9% | [3] 8.85% | [4] -2.85% | [5] 12.8% | [6] 16.4%

N#Cc1cccc(NC(=O)c2ccc(C(=O)O)c(C(=O)c3ccc(C(=O)O)c(C(=O)Nc4cccc(C#N)c4)c3)c2)c1
inactive: [1] -18.6% | [2] -9.7% | [3] -19% | [4] 8.35% | [5] 2% | [6] -20.8%

COC(OC)c1cc(C(=O)O)c2ccccc2n1
inactive: [1] -9.45% | [2] -31.2% | [3] -9.85% | [4] -4.6% | [5] -22.2% | [6] -6.6%

OC(C(=S)N1CCOCC1)(c1ccccc1)c1ccccc1
inactive: [1] 5.35% | [2] 17.6% | [3] -5% | [4] 25.8% | [5] 17.7% | [6] -12.2%

CN(C)S(=O)(=O)c1ccc(Nc2ccc(O)c3c2C(=O)c2c([N+](=O)[O-])ccc(O)c2C3=O)cc1
inactive: [1] 54.9% | [2] 13.4% | [3] -31.9% | [4] -8.3% | [5] -27.8% | [6] 26.1%

CCC(CCCCCc1ccccc1)(C(=O)O)C(=O)O
inactive: [1] -0.7% | [2] 10.8% | [3] 21.7% | [4] -55% | [5] -5.2% | [6] -2.95%

O=C1C(OCc2ccccc2)=C(c2ccccc2)C(=O)N1c1ccccc1
inactive: [1] -1.75% | [2] -13.2% | [3] 2.2% | [4] 24.8% | [5] -11.6% | [6] -9.75%

Cc1ccc(NC(=O)OCC(F)(F)F)cc1NC(=O)OCC(F)(F)F
inactive: [1] 1.9% | [2] 29.3% | [3] 26.1% | [4] -0.9% | [5] 16.8% | [6] 1.95%

O=C(Nc1cccc([N+](=O)[O-])c1)c1ccccc1Cl
inactive: [1] -0.65% | [2] 16.1% | [3] 1.85% | [4] 0.8% | [5] 12.9% | [6] 8.75%

Cc1nc2c(o1)C(=O)c1ccccc1C2=Nc1ccc(N2CCOCC2)cc1
inactive: [2] 29.7% | [3] 13.2% | [4] -1.15% | [5] 11.9% | [6] 39.1%
active: [1] 78.9%

CN1CCC(C(O)c2ccccc2)CC1 (stereo unspecified)
inactive: [1] 3.95% | [2] -3.8% | [3] -6.15% | [4] -24.4% | [5] 3.95% | [6] 5.5%

CC(=O)OCC(OC(C)=O)C(OC(C)=O)C(/C=C/N=[N+]([O-])c1ccccc1)OC(C)=O (stereo unspecified)
inactive: [1] 49% | [2] 31.5% | [3] 45.5% | [4] 42.6% | [5] 48.6% | [6] 44.9%

NC1=Nc2cc(C(F)(F)F)ccc2Sc2nc3ccccc3n21
inactive: [1] 4% | [2] -15.8% | [3] 20.1% | [4] 13.2% | [5] 22.4% | [6] 5.65%

CCOC(=O)C1CC(C)CC1=O (stereo unspecified)
inactive: [1] 5.7% | [2] -2.6% | [3] -4.6% | [4] -4.4% | [5] 1.35% | [6] 0.2%

COC(=O)C[C@](O)(CCCC(C)(C)O)C(=O)O[C@@H]1C(OC)=C[C@]23CCCN2CCc2cc4c(cc2[C@H]13)OCO4
inactive: [1] 51.2% | [2] 35.4% | [3] 43.2% | [4] 41% | [5] 43.3% | [6] 42.5%

CCOC(=O)CSc1cc(C)[o+]c(C)c1
inactive: [1] 4.6% | [2] 6.25% | [3] 6.8% | [4] 15% | [5] -6.4% | [6] -3.15%

O=C(N/N=C\c1ccc([N+](=O)[O-])cc1)Nc1cccc2ccccc12
inactive: [1] -49% | [2] 13.3% | [3] -42.4% | [4] -14.4% | [5] -1% | [6] -41.8%

COc1ccc(CCNC(=S)N/C=C\c2nc3ccccc3[nH]c2=O)cc1OC
inactive: [1] 11.1% | [2] 2.8% | [3] 6.15% | [4] 11.3% | [5] 8% | [6] 19.9%

CC(=O)OCC1OC(Sc2nc3ncnc(N)c3[nH]2)C(OC(C)=O)C(OC(C)=O)C1OC(C)=O (stereo unspecified)
inactive: [1] -0.55% | [2] -1.3% | [3] -18.9% | [4] -3.5% | [5] 4.5% | [6] -3.4%

N#Cc1ccc(OCCCCCOc2ccc(C#N)cc2)cc1
inactive: [1] -11.2% | [2] -0.65% | [3] -1.15% | [4] -43.1% | [5] -2.6% | [6] -5.8%

COc1c(O)c2ccccc2c2cc(O)ccc12
inactive: [1] 6.8% | [2] 25.1% | [3] 23.6% | [4] -14.2% | [5] 56.4% | [6] 10.2%

N#Cc1nc(/C=C/c2cccnc2)oc1N
inactive: [1] -1.9% | [2] 6.7% | [3] -8.1% | [4] -3.65% | [5] -6.55% | [6] -56.6%

C/C(=C/C(C)C)C(C)(C#N)C(N)=O (stereo unspecified)
inactive: [1] 8.75% | [2] 5.8% | [3] 1.2% | [4] 8.25% | [5] 8.75% | [6] 4.35%

CCOC(=O)C1CSC(c2ccccc2)=N1 (stereo unspecified)
inactive: [1] 8.75% | [2] -4.4% | [3] -2.35% | [4] -4.25% | [5] -8.35% | [6] 27.1%

CS(=O)(=O)OC1CCCSc2ccccc21 (stereo unspecified)
inactive: [1] 8.8% | [2] 2% | [3] -14.4% | [4] -8.2% | [5] 16.7% | [6] -25.4%

COC(=O)NC1(NC(=O)OC)NC(=O)c2cc(OC)c(OC)c(OC)c2N1
inactive: [1] 17.1% | [2] 8.45% | [3] 10.8% | [4] -10.8% | [5] -12.3% | [6] 3.85%

C[n+]1cc(-c2ccccc2)cc(-c2ccccc2)c1
inactive: [1] 0.85% | [2] -3.35% | [3] -1.55% | [4] -29.8% | [5] -3.45% | [6] 6.85%

CCC1C[N+]2(C)CCc3cc(OC)c(OC)cc3C2CC1=O (stereo unspecified)
inactive: [1] -10.2% | [2] 1.25% | [3] 12.8% | [4] 19.9% | [5] 1.35% | [6] 7%

COc1ccc(OC(C)C(=O)O)cc1 (stereo unspecified)
inactive: [1] 13.2% | [2] 10.5% | [3] 3.5% | [4] -31.5% | [5] 13.3% | [6] 6.25%

Cc1cccc2c1c1ccc3c(c1n2C)C(=O)C=CC3=O
inactive: [1] 5.05% | [2] -12.4% | [3] 4.6% | [4] 18.6% | [5] -11.2% | [6] -5%

CNC(=O)c1nnn(Cc2ccc(OC)cc2)c1Cl
inactive: [1] -8.05% | [2] -8.9% | [3] -14.7% | [4] -69% | [5] -1.3% | [6] -8.15%

OC1COc2c3ccccc3nn2C1 (stereo unspecified)
inactive: [1] -1.35% | [2] 2.85% | [3] 21.7% | [4] 14.5% | [5] 7.8% | [6] 30.1%

CC(=O)Nc1ccc2nc(C)cc(Cl)c2c1
inactive: [1] 25.5% | [2] -3.45% | [3] 9.4% | [4] -8.8% | [5] 6.55% | [6] 4.35%

CC(=O)OCC(=O)[C@H]1CC[C@@H]2[C@]1(C)CC=C1[C@]23C=C[C@]2(C[C@@H](OC(C)=O)CC[C@]12C)C1C(=O)OC(=O)C13 (stereo partly specified)
inactive: [1] -9.65% | [2] 3.4% | [3] -0.6% | [4] -8.35% | [5] 4.65% | [6] 26.9%

COc1ccc(C2=Nc3ccccc3NC(=O)C2)cc1
inactive: [1] -10.2% | [2] -20.9% | [3] -12.6% | [4] 11.4% | [5] -17.1% | [6] -19.9%

C=CCc1cccc(C2N(Cc3ccc(OC)cc3OC)CCCN2Cc2ccc(OC)cc2OC)c1O
inactive: [1] 26.6% | [2] 7% | [3] -0.75% | [4] 16.6% | [5] -2.05% | [6] 17.8%

CC(=O)N[C@H](CO)[C@H](O)c1ccc([N+](=O)[O-])cc1
inactive: [1] -12.2% | [2] 10.1% | [3] 9% | [4] -47.6% | [5] 16.1% | [6] 19.6%
